Source: PubChem BioAssay
This is a sample that favours compounds with a hit; in the whole collection about 3.2% have one here.
FLuc inh = qHTS Assay for Inhibitors of Firefly Luciferase; purified firefly luciferase, luminescence, 8 min; AID 411, 2009; Luciferin 4-monooxygenase (Photinus pyralis), P08659; Potency, µM (titrated, usually from 57.1 µM), most hits filed as inhibitors; hit rate 2.2% among 72,000; active = well fitted inhibition curve with a large enough effect; note: nearly all actives have a fitted effect of over 40% in size
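Substrate buffer containing 10 uM ATP (pH 7.2 imidazole, Mg2+, KCl, detergent, BSA) is dispensed, compound pinned in, then luciferase/luciferin detector mix added. After 8 min at ambient temperature, light output is measured.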
PK Bst = Pyruvate Kinase; purified pyruvate kinase, luminescence ATP production; ribose 5-phosphate activator present at AC10; hit rate 1.2% among 51,000; Potency, µM; in the data active = potency below about 11 µM;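 the screen sought inhibitors and activators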
GBA mod = Glucocerebrosidase; Potency, µM; AID 360, 2006; purified enzyme, resorufin glucoside fluorescence (screen aimed at inhibitors), 20 min; hit rate 1.1% among 48,000; in the data active = potency below about 15 µM;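 note: the screen sought inhibitors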
Target sequence (P04062 whole entry, looked up): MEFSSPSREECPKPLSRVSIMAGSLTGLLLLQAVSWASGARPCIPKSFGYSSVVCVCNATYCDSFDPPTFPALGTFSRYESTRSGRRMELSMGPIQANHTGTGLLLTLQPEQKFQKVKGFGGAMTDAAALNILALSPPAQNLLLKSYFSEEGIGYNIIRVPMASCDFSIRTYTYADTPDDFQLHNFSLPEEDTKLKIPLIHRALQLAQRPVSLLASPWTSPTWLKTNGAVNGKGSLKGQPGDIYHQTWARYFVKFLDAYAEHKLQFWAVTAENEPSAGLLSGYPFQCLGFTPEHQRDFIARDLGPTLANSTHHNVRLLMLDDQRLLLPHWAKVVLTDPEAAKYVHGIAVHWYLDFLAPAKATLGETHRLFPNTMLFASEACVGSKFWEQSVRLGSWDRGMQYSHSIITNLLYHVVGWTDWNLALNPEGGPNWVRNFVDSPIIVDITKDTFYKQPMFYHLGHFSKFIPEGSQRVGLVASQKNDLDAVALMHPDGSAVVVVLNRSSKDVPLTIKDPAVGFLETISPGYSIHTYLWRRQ
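Wild-type enzyme at 0.2 nM final in 50mM citric acid/KH2PO4, 10mM sodium taurocholate, 0.01% tween-20, pH 5.9, with resorufin beta-D-glucopyranoside at 30 uM final. Compounds titrated, 20 min at RT, red fluorescence read; AC50 from titration.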
Of the large screens only hits and unclear results are named; the others gave an inactive call; ! = repeats disagree.

C/C=C1\C[C@H](C)[C@](O)(CO)C(=O)OCC2=CCN3CC[C@@H](OC1=O)[C@@H]23	none (no result: PK Bst, GBA mod)
CC1(C)CN=C(Nc2nc3ccccc3s2)S1	FLuc inh 16µM (no result: PK Bst)
COc1cc2c(cc1OC)-c1c(O)c(OC)cc3c1[C@@H](C2)N(C)CC3	none (no result: PK Bst, GBA mod)
NNCc1cccc(O)c1	FLuc inh 32µM (no result: PK Bst, GBA mod)
O=C(O)[C@H]1CCN1	none (no result: PK Bst, GBA mod)
N#C/C(=C\c1ccc(O)c(O)c1)C(N)=S	FLuc inh 25µM! (no result: PK Bst, GBA mod)
NC(=O)c1ccc(C(=O)Nc2ccc([As](=O)(O)O)cc2)cc1	none (no result: PK Bst, GBA mod)
CC(=O)[C@@H]1CC[C@@H]2[C@H]3CC[C@H]4C[C@@H](O)CC[C@]4(C)[C@@H]3C(=O)C[C@]21C	none (no result: PK Bst, GBA mod)
CC(C)[C@H]1C(=O)N2CCC[C@@H]2[C@]2(O)O[C@@](NC(=O)[C@H]3C=C4c5cccc6[nH]cc(c56)C[C@H]4N(C)C3)(C(C)C)C(=O)N12	none (no result: PK Bst, GBA mod)
CCN1C[C@]2(C)CC[C@@H](O)[C@]34[C@@H]5CC6[C@@H](OC)C[C@@](O)([C@H]5[C@@H]6O)[C@@H](C[C@@H]23)[C@H]14	none (no result: PK Bst, GBA mod)
CC[C@H](CO)NC(=O)[C@H]1C=C2c3cccc4[nH]cc(c34)C[C@H]2N(C)C1	none (no result: PK Bst, GBA mod)
CC1CCN2c3nc4ccccn4c(=O)c3CC3(C(=O)N(C)C(=O)N(C)C3=O)C2C1 (centres undefined)	none
C[C@@H](Cc1ccc2c(c1)OC(C(=O)O)(C(=O)O)O2)NC[C@H](O)c1cccc(Cl)c1	none (no result: PK Bst, GBA mod)
CCCCCn1c(N)c(C(=O)NCCN2CCOCC2)c2nc3ccccc3nc21	none
CC(C)[C@]1(NC(=O)[C@H]2C=C3c4cccc5[nH]cc(c45)C[C@H]3N(C)C2)O[C@@]2(O)[C@H]3CCCN3C(=O)[C@H](Cc3ccccc3)N2C1=O	none (no result: PK Bst, GBA mod)
N#CC(C#N)=Cc1cc(O)c(O)c(O)c1	none (no result: PK Bst, GBA mod)
O=C(c1cc2ccccc2oc1=O)N1CCC2(CC1)OCCO2	none
COc1cccc(OC)c1C1=NCC(=O)Nc2c1oc1ccc(Br)cc21	none (no result: PK Bst, GBA mod)
CN1C(=O)N(C)C(=O)C2(Cc3c(nc4ccccn4c3=O)N3CCC(Cc4ccccc4)CC32)C1=O (centres undefined)	GBA mod 13
CC1=C2[C@@H]3OC(=O)[C@H](C)[C@H]3CC[C@@]2(C)C=CC1=O	none (no result: PK Bst, GBA mod)
CN1C(=O)N(C)C(=O)C2(Cc3c(nc4ccccn4c3=O)N3CCc4ccccc4C32)C1=O (centres undefined)	none
CN1C[C@@H](CNC(=O)OCc2ccccc2)C[C@H]2c3cccc4c3c(cn4C)C[C@@H]21	none (no result: PK Bst, GBA mod)
O=C1CN=C(c2ccccc2)c2oc3ccc(Br)cc3c2N1	GBA mod 3.3
Cc1cccn2c(=O)c3c(nc12)N1CCC(Cc2ccccc2)CC1C1(C3)C(=O)N(C)C(=O)N(C)C1=O (centres undefined)	GBA mod 6.3
Cc1ccc(C(=O)Nc2nc3ccccc3n2CCN2CCCC2)cc1	FLuc inh 13µM (no result: PK Bst, GBA mod)
N[C@@H](Cc1cc(O)c(O)cc1O)C(=O)O	none (no result: PK Bst, GBA mod)
N[C@]1(C(=O)O)CC[C@@H](C(=O)O)C1	none (no result: PK Bst, GBA mod)
Cn1cnc2cc(NC(=O)c3ccc(Cl)cc3)ccc21	FLuc inh 13µM (no result: PK Bst, GBA mod)
O=C(O)c1cc[c]([Hg][Cl])cc1	FLuc inh 16µM (no result: PK Bst, GBA mod)
CCOc1ccc(-c2cc(C(=O)N3CCC4(CC3)OCCO4)c3ccccc3n2)cc1	FLuc inh 0.63µM, PK Bst 0.71 (no result: GBA mod)
